Results on 63 molecules are retold here after the antibiotic and cytotoxicity screens of Wong et al. (2023).

About 500 (1.3%) of roughly 39,000 compounds were called active. This excerpt belongs to a sample that is enriched for actives.

The subject of the assay is S. aureus RN4220. In words: growth inhibition call (relative growth <= 0.2). Particulars: 50 µM.
On to `C[C@H](CO)N1C[C@H](C)[C@H](CN(C)S(C)(=O)=O)Oc2ccc(NC(=O)Cn3cnnn3)cc2C1=O`, for which the growth inhibition call was “inactive”.

Take `COc1ccc(S(=O)(=O)N(C)C[C@@H]2Oc3ccc(NS(=O)(=O)c4cccs4)cc3CC(=O)N([C@@H](C)CO)C[C@H]2C)cc1`: the growth inhibition call is “inactive”.

As to `C[C@@H]1CCCCO[C@@H](CN(C)Cc2ccncc2)[C@@H](C)CN([C@@H](C)CO)C(=O)c2cc(NC(=O)Nc3ccc4c(c3)OCO4)ccc2O1`, the growth inhibition call was “inactive”. Then `O=C(N[C@H]1CC[C@@H](CC(=O)N2CCOCC2)O[C@H]1CO)c1ccc2c(c1)OCO2`, with “inactive”; and `Oc1c(Cl)cc(Cl)c(Cl)c1Cc1c(O)c(Cl)cc(Cl)c1Cl`, with “inactive”; and `C[C@H](CO)N1C[C@H](C)[C@H](CN(C)C(=O)Nc2ccc(F)cc2)OCc2ccccc2-c2ccccc2C1=O`, with “inactive”. Consider `COc1cc(OC)c(C(C)=O)c(O)c1C`, for which the growth inhibition call was “inactive”. As to `O=c1oc2ccccc2c(O)c1Cc1c(O)c2ccccc2oc1=O`, the growth inhibition call is “active”. Consider `O=C(CO)N1C[C@H]2C[C@@H]1C[C@@H]2Oc1cccnc1`, for which the growth inhibition call is “inactive”. Then `COc1ccc(NC(=O)N(C)C[C@@H]2OCCCC[C@@H](C)Oc3ccc(NC(=O)NC(C)C)cc3C(=O)N([C@H](C)CO)C[C@@H]2C)cc1`, with “inactive”. As for `C[C@@H]1CN([C@H](C)CO)C(=O)Cc2cc(NS(=O)(=O)c3cn(C)cn3)ccc2O[C@H]1CN(C)S(=O)(=O)c1ccccc1`, the growth inhibition call was “inactive”. With `CC1(Cn2ccnn2)C(C(=O)O)N2C(=O)CC2S1(=O)=O` (stereo not drawn), the growth inhibition call was “active”. Turning to `N#CCN1CCSCC1`, the growth inhibition call was “inactive”. Regarding `C[N+](C)(CCOc1ccccc1)Cc1ccccc1.O=C([O-])c1cc2ccccc2cc1O`, the growth inhibition call is “inactive”. Take `Cc1cc(C)c(-c2ccc(NC(=O)[C@H](Cc3ccc(C(=O)NCCS(=O)(=O)O)cc3)c3ccc(-c4ccc(C(C)(C)C)cc4)cc3)cc2)c(C)c1`: the growth inhibition call was “inactive”.

Consider `C[C@@H]1CN([C@@H](C)CO)C(=O)c2cccc(NC(=O)Nc3ccc(C(F)(F)F)cc3)c2O[C@@H]1CN(C)C(=O)Nc1ccccc1`, for which the growth inhibition call was “active”.

On to `CO/N=C(\C(=O)N[C@@H]1C(=O)N2C(C(=O)O[C@@H](C)OC(C)=O)=C(COC(N)=O)CS[C@H]12)c1ccco1`, for which the growth inhibition call was “inactive”. Regarding `COc1ccc(CN(C)C[C@@H]2OCCCC[C@H](C)Oc3ccc(NS(=O)(=O)c4cccs4)cc3C(=O)N([C@@H](C)CO)C[C@H]2C)cc1`, the growth inhibition call is “inactive”.

`O=c1[nH]cccc1F`: the growth inhibition call is “inactive”. Then `Cc1noc(C)c1NC(=O)Nc1ccc2c(c1)CC(=O)N([C@H](C)CO)C[C@H](C)[C@H](CN(C)S(=O)(=O)c1cccs1)O2`, with “inactive”; and `O=C1NC2=C(C(=O)OC2)[C@H](c2ccccc2)N1`, with “inactive”. For the molecule `COc1ccc(S(=O)(=O)N(C)C[C@H]2Oc3c(NS(=O)(=O)c4c(C)noc4C)cccc3C(=O)N([C@@H](C)CO)C[C@@H]2C)cc1`, the growth inhibition call is “inactive”. Turning to `C[C@H]1CN([C@@H](C)CO)C(=O)c2cc(NC(=O)Nc3ccc(C(F)(F)F)cc3)ccc2O[C@@H]1CN(C)C(=O)Nc1ccc2c(c1)OCO2`, the growth inhibition call was “inactive”. Regarding `CC(C)NC(=O)N(C)C[C@@H]1Oc2c(NS(=O)(=O)c3ccccc3)cccc2C(=O)N([C@@H](C)CO)C[C@H]1C`, the growth inhibition call is “inactive”. As for `O=C(N[C@H](c1ccc(F)cc1)c1ccc2ccccc2n1)C1CCN(Cc2ccc3ccccc3n2)CC1`, the entry is “inactive”. Then `C[C@H]1CN([C@@H](C)CO)C(=O)c2cc(C#CCN(C)C)cnc2O[C@@H]1CN(C)Cc1cccc(C(=O)O)c1`, with “inactive”; and `COc1cc(OC)cc(-c2ccc([C@H]3CC(=O)C[C@@H](c4ccccc4)C34C(=O)OC(C)(C)OC4=O)cc2)c1`, with “inactive”; and `C[C@@H]1CCCCO[C@@H](CN(C)Cc2ccc(Cl)c(Cl)c2)[C@@H](C)CN([C@H](C)CO)C(=O)c2cc(NC(=O)C3CCCCC3)ccc2O1`, with “inactive”. As for `COc1ccc(NC(=O)N(C)C[C@H]2OCCCC[C@H](C)Oc3ccc(NC(=O)NC4CCCCC4)cc3C(=O)N([C@@H](C)CO)C[C@H]2C)cc1`, the entry is “inactive”; as for `c1coc(CNc2nc[n+]3c4c2ncn4CC3)c1`, “inactive”. As to `CS(=O)(=O)N1C[C@H](NC(=O)C2CC2)[C@H]2OCCC[C@H]21`, the growth inhibition call is “inactive”. For `COC1(NC(=O)C2SC(=C(C(N)=O)C(=O)O)S2)C(=O)N2C(C(=O)O)=C(CSc3nnnn3C)CSC21` (stereo not drawn), the growth inhibition call was “active”.

In the case of `NCCOB(c1ccccc1)c1ccccc1`, the growth inhibition call was “inactive”. As for `C[C@H]1CN([C@@H](C)CO)C(=O)c2cc(C3=CCCC3)cnc2O[C@H]1CN(C)C(=O)Nc1ccc(C(F)(F)F)cc1`, the growth inhibition call is “inactive”.

As for `CC(=O)O[C@@H]1[C@@H]2OC(=O)[C@H](OC(C)=O)[C@@H]2O[C@H]1n1ccc(=O)[nH]c1=O`, the growth inhibition call is “inactive”.

As to `Cc1noc(C)c1NC(=O)Nc1cccc2c1O[C@H](CN(C)Cc1ccc(C(=O)Nc3ccccc3N)cc1)[C@H](C)CN([C@@H](C)CO)C2=O`, the growth inhibition call was “inactive”. Then `CN(C)CC#Cc1cncc(C(=O)NN)c1`, with “inactive”; and `C[C@@H]1CCCCO[C@@H](CN(C)C(=O)C2CCCCC2)[C@H](C)CN([C@@H](C)CO)C(=O)c2cc(NC(=O)Nc3ccc(C(F)(F)F)cc3)ccc2O1`, with “inactive”. For `C[C@@H]1CN([C@H](C)CO)C(=O)Cc2cc(NS(=O)(=O)c3ccc(Cl)cc3)ccc2O[C@@H]1CN(C)S(C)(=O)=O`, the growth inhibition call was “inactive”.

In the case of `CO[C@H](CN(C)C(=O)Nc1ccc(C(F)(F)F)cc1)[C@@H](C)CN(Cc1ccccc1Cl)[C@@H](C)CO`, the growth inhibition call is “inactive”. Consider `Cc1noc(C)c1S(=O)(=O)N(C)C[C@@H]1Oc2ccc(NS(=O)(=O)c3ccc(Cl)cc3)cc2CC(=O)N([C@H](C)CO)C[C@H]1C`, for which the growth inhibition call was “inactive”. As for `CCCCC/C=C/CCC(=O)N[C@H]1[C@H](Oc2c3cc4cc2Oc2ccc(cc2Cl)[C@@H](O[C@@H]2O[C@H](CO)[C@@H](O)[C@H](O)[C@H]2NC(C)=O)[C@@H]2NC(=O)[C@H](NC(=O)[C@@H]4NC(=O)[C@H]4NC(=O)[C@@H](Cc5ccc(c(Cl)c5)O3)NC(=O)[C@H](N)c3ccc(O)c(c3)Oc3cc(O)cc4c3)c3ccc(O)c(c3)-c3c(O[C@H]4O[C@H](CO)[C@@H](O)[C@H](O)[C@@H]4O)cc(O)cc3[C@@H](C(=O)O)NC2=O)O[C@H](CO)[C@@H](O)[C@@H]1O`, the entry is “active”; as for `C[C@H]1CC[C@@H]2N(C1)C[C@@H]1[C@H]([C@@H](O)[C@H](O)[C@]3(O)[C@H]1C[C@@]14O[C@]5(O)[C@@H](C[C@@H](O)[C@@H]31)[C@]4(C)CC[C@@H]5O)[C@]2(C)O`, “inactive”. Then `Cc1onc(-c2ccccc2Cl)c1C(=O)NC1C(=O)N2C1SC(C)(C)C2C(=O)[O-].[Na+]` (stereo not drawn), with “active”; and `COc1ccc2c3c(n(c2c1)C)[C@H](CO)N(CC1CCOCC1)C[C@]13CN(C1)C(=O)Cc1cccnc1`, with “inactive”. As to `C[C@H]1CN([C@@H](C)CO)C(=O)c2cc(NC(=O)NC3CCCCC3)ccc2O[C@H]1CN(C)C(=O)Nc1cccc2ccccc12`, the growth inhibition call was “inactive”. In the case of `c1ccc2c(c1)ccc1cc3c(ccc4ccccc43)cc12`, the growth inhibition call is “inactive”. As for `Cc1noc(C)c1NC(=O)N(C)C[C@@H]1Oc2ccc(NS(=O)(=O)c3cn(C)cn3)cc2CC(=O)N([C@H](C)CO)C[C@H]1C`, the entry is “inactive”; as for `C[C@@H]1CN([C@@H](C)CO)C(=O)Cc2cc(NS(=O)(=O)c3cn(C)cn3)ccc2O[C@@H]1CN(C)CC1CCCCC1`, “inactive”; as for `COc1cc(Cc2cnc(N)nc2N)cc(OC)c1OC`, “active”. Then `Cc1ccc(Sc2c(-c3ccccc3)nc3sccn23)cc1`, with “inactive”; and `C/C=C/C1=C(C(=O)O)N2C(=O)[C@@H](NC(=O)[C@H](N)c3ccc(O)cc3)[C@H]2SC1`, with “active”.

`C[C@@H]1CCCCO[C@H](CN(C)CC2CC2)[C@H](C)CN([C@@H](C)CO)C(=O)c2cc(NC(=O)Nc3ccc(C(F)(F)F)cc3)ccc2O1`: the growth inhibition call is “active”. In the case of `CC1=C(C(=O)O)N2C(=O)[C@@H](NC(=O)[C@@H](N)c3ccccc3)[C@H]2SC1`, the growth inhibition call was “inactive”. Then `CCc1nc2ccc(C(=O)NCCN3CCNC3=O)cn2c1N(CC)Cc1cccc(Br)c1`, with “inactive”; and `CN(C)C1C(O)=C(C(N)=O)C(=O)C2(O)C(O)=C3C(=O)c4c(O)ccc(Cl)c4C(O)C3CC12.Cl` (stereo not drawn), with “inactive”. Then `CO[C@@H](CN(C)S(=O)(=O)c1cn(C)cn1)[C@@H](C)CN(C(=O)Nc1ccc(C(F)(F)F)cc1)[C@@H](C)CO`, with “active”; and `C[C@@H](OC[C@@]1(c2ccccc2)CC[C@]2(CCC(=O)N2)CN1)c1cc(C(F)(F)F)cc(C(F)(F)F)c1`, with “active”. On to `CC(=O)N(C)C1(c2ccccc2)CCN(CCC[C@]2(c3ccc(Cl)c(Cl)c3)CCCN(C(=O)c3ccccc3)C2)CC1`, for which the growth inhibition call is “inactive”. Then `COC(=O)[C@@H]1N2C(=O)[C@@H](N3C[C@](C)(OC)O[C@@H](Cc4ccccc4)[C@H]3/C=C/C3CC3)[C@H]2SC1(C)C`, with “inactive”; and `O=C(C[C@@H]1CC[C@H]2NC[C@@H](O)COC[C@@H]2O1)NCCN1CCCC1`, with “inactive”. Regarding `COc1ccc2c3c([nH]c2c1)[C@@H](CO)N(C[C@]13CN(C1)S(=O)(=O)c1cccs1)C(=O)c1ccccc1`, the growth inhibition call is “inactive”.

As for `COc1ccc(NC(=O)Nc2ccc3c(c2)C(=O)N([C@H](C)CO)C[C@H](C)[C@H](CN(C)C(=O)NC(C)C)OCCCC[C@H](C)O3)cc1`, the growth inhibition call is “inactive”.
